High-throughput results (PubChem BioAssay)
Hits are enriched below; roughly 9.6% of the tested compounds scored in any of these assays.
Autophagy mod: autophagy modulation, high-content screen; calls only at 10 µM (by protocol); hit rate 0.98% among 190,000; AID 463193; MEF GFP-LC3 puncta imaging; test concentration mostly 10 µM;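 active = percentage of spot-positive cells more than 3 SD above its plate mean, without a fluorescence outlier flag or 80% toxicity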
HCT116 PTEN-null: PTEN-deleted cell growth suppression; HCT116 PTEN-null viability, CellTiter-Glo, 60 h; stronger effect = lower value; viability, % at 10 µM; hit rate 1.2% among 140,000; AID 827;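 active = viability at or below a set limit, 4 SD under the median of all tested compounds, cut at about 3.7% in these data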;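 note: PTEN knockout HCT116 line with beta catenin targeted HCT116 as companion control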
HCT116 bCat-KO: beta-catenin-lacking colon tumor cell growth suppression; viability, % at 10 µM; AID 818; hit rate 1.5% among 140,000; HCT116 beta-catenin knockout viability, CellTiter-Glo, 60 h; stronger effect = lower value;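 active = viability at or under a set limit, the compound median less 4 SD, cut at about 6% in these data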
Insulin prom inh: TRM-6 insulin promoter activity inhibition. TRM-6 cells (human fetal islet line), insulin promoter-eGFP reporter, imaging; reporter expression induced with tamoxifen. inhibition, % at 2 µM. hit rate 0.9% among 130,000. AID 1273;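 active = inhibition above the mean plus 3 SD, with well images judged a real hit on visual review, cut at about 60% in these data, passing the limit was not always enough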
Insulin prom up: MIN6 insulin promoter up-regulation. z-score at 5 µM. MIN6 insulin promoter-GFP reporter, high-content imaging; stronger effect = higher value. hit rate 0.3% among 190,000. AID 1625;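 active = z-score above 3 at 5 µM with at least 500 cells counted in the well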
L major viab: Leishmania major promastigote growth inhibition; Leishmania major promastigotes, resazurin fluorescence viability; hit rate 9% among 200,000; inhibition, % at 10 µM; in the data active = inhibition above about 50%;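 note: promastigotes grown with compound for 44 hours at 28 °C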
Numbers stand for hits.

How did COc1ccc(NC(=O)CSc2nnnn2C)cc1 do in these assays?
Autophagy mod: inactive; Insulin prom inh: inactive; Insulin prom up: inactive; L major viab: inactive

How did COC(=O)c1ccc(NC(=O)N2CCOCC2)cc1 do in these assays?
Autophagy mod: inactive; HCT116 PTEN-null: inactive; HCT116 bCat-KO: inactive; Insulin prom inh: inactive; Insulin prom up: inactive; L major viab: inactive

How did O=C(NCCCn1ccnc1)C(=O)NCC1OCCN1S(=O)(=O)c1ccc(Br)cc1 (stereo unspecified) do in these assays?
Autophagy mod: inactive; Insulin prom inh: inactive; Insulin prom up: inactive; L major viab: inactive

Results for Cc1[nH]c2ccccc2c1CCN(Cc1cccnc1)C(=S)Nc1ccc(F)cc1 ?
Autophagy mod: inactive; Insulin prom inh: inactive; Insulin prom up: inactive; L major viab: 100

How did CCOC(=O)C1(CCc2ccccc2)CCN(Cc2nccn2CC)CC1 do in these assays?
Autophagy mod: inactive; Insulin prom up: inactive; L major viab: inactive

How did Cc1cccc2cc(C#N)c(SCc3nnc(-c4ccccc4[N+](=O)[O-])o3)nc12 do in these assays?
Autophagy mod: active; HCT116 PTEN-null: inactive; HCT116 bCat-KO: inactive; Insulin prom inh: inactive; Insulin prom up: inactive; L major viab: inactive

How did c1ccc(Nc2nc(NCc3ccco3)c3ccccc3n2)cc1 do in these assays?
Insulin prom up: inactive

What do the screens show for `CC(=O)c1cccc(CN2CCCC(CCC(=O)NCc3ccccc3F)C2)c1` (stereo unspecified)?
Autophagy mod: inactive; Insulin prom up: inactive; L major viab: 91.5

How did O=C(CSc1ccc(-c2ccc(F)cc2)nn1)NCCc1ccccc1 do in these assays?
Autophagy mod: inactive; Insulin prom inh: inactive; Insulin prom up: inactive; L major viab: inactive

Results for CCN1CCN(C2=CC3=CC(=C(C#N)C#N)CCC3CC2)CC1 (stereo unspecified) ?
Autophagy mod: inconclusive; Insulin prom inh: inactive; L major viab: 88

What do the screens show for `CN(c1ccccc1)S(=O)(=O)c1cccc(NC(=O)CSc2nncn2C)c1`?
Autophagy mod: inactive; HCT116 PTEN-null: inactive; HCT116 bCat-KO: inactive; Insulin prom inh: inactive; Insulin prom up: inactive; L major viab: 57

How did CCN(CC)CCN1C(=O)C(=O)/C(=C(/O)c2ccc(OC)cc2)C1c1ccco1 (stereo unspecified) do in these assays?
Autophagy mod: inactive; HCT116 PTEN-null: inactive; HCT116 bCat-KO: inactive; Insulin prom up: inactive; L major viab: inactive

Results for CCOC(=O)CNc1ncc(C(F)(F)F)cc1Cl ?
Autophagy mod: inactive; Insulin prom inh: inactive; Insulin prom up: inactive; L major viab: inactive

Results for O=C(Nc1nnc(-c2ccco2)o1)c1cccc(N2C(=O)CCC2=O)c1 ?
Autophagy mod: inactive; Insulin prom up: inactive; L major viab: inactive

What do the screens show for `O=C(NCCCNC(=O)c1cccs1)c1cccs1`?
Autophagy mod: inactive; HCT116 bCat-KO: inactive; Insulin prom up: inactive; L major viab: inactive

How did CC1CCCN(CCOCCOc2ccc(Br)cc2Cl)C1 (stereo unspecified) do in these assays?
Autophagy mod: inactive; HCT116 PTEN-null: inactive; HCT116 bCat-KO: inactive; Insulin prom inh: inactive; Insulin prom up: inactive; L major viab: 97

Results for Cc1cccc(OCCSCc2nc3ccccc3[nH]2)c1 ?
Autophagy mod: inactive; HCT116 PTEN-null: inactive; HCT116 bCat-KO: inactive; Insulin prom up: inactive; L major viab: inactive

What do the screens show for `Cc1ncc(CN2CCCC(CCC(=O)NCc3ccc(F)c(F)c3)C2)s1` (stereo unspecified)?
Autophagy mod: inactive; L major viab: 88.3

What do the screens show for `CCN(CC)C(=O)CSc1nnc(COc2cccc(C)c2)n1C`?
Autophagy mod: inactive; Insulin prom inh: inactive; L major viab: inactive

How did COc1cc(CNCCN2CCOCC2)ccc1OCc1c(Cl)cccc1Cl do in these assays?
Autophagy mod: inactive; HCT116 PTEN-null: inactive; HCT116 bCat-KO: inactive; Insulin prom inh: inactive; Insulin prom up: inactive; L major viab: 86

Results for O=C(Nc1ccc(NC(=O)c2sc3ccccc3c2Cl)cc1)c1ccco1 ?
Autophagy mod: inactive; HCT116 PTEN-null: 1.5; HCT116 bCat-KO: 1.4; Insulin prom up: inactive; L major viab: inactive

What do the screens show for `O=c1[nH]c(N/N=C/c2ccc(O)cc2)nc2ccccc12`?
Autophagy mod: inactive; HCT116 PTEN-null: inactive; HCT116 bCat-KO: inactive; Insulin prom inh: inactive; Insulin prom up: inactive; L major viab: inactive

Results for CCn1nnnc1SCC(=O)N1c2ccccc2CCc2ccccc21 ?
Autophagy mod: inactive; HCT116 PTEN-null: inactive; HCT116 bCat-KO: inactive; Insulin prom inh: inactive; Insulin prom up: inactive; L major viab: 53.3

How did COc1cccc(C2=NNC(=NCc3ccccc3)SC2)c1 do in these assays?
Autophagy mod: inactive; Insulin prom inh: inactive; Insulin prom up: inactive; L major viab: inactive

Results for Cc1ccc(S(=O)(=O)N(C)C)cc1-n1c(SCC(=O)Nc2ccccc2)nc2ccccc2c1=O ?
Autophagy mod: inactive; HCT116 PTEN-null: inactive; HCT116 bCat-KO: inactive; Insulin prom inh: inactive; Insulin prom up: inactive; L major viab: 89.4

How did O=C(CSc1ncccn1)NCc1ccccc1Cl do in these assays?
Autophagy mod: inactive; HCT116 PTEN-null: inactive; HCT116 bCat-KO: inactive; Insulin prom up: inactive; L major viab: inactive

Results for O=C(/C=C\c1ccc2c(c1)OCO2)Nc1c2c(nn1-c1ccc(Cl)cc1)CSC2 ?
Autophagy mod: inactive; HCT116 PTEN-null: inactive; HCT116 bCat-KO: inactive; Insulin prom inh: inactive; Insulin prom up: inactive; L major viab: 95

What do the screens show for `COCCNC(=O)c1sc2ncn(CC(=O)N3CCCCC3)c(=O)c2c1C`?
Autophagy mod: inactive; HCT116 PTEN-null: inactive; HCT116 bCat-KO: inactive; Insulin prom up: inactive; L major viab: inactive

How did CN(C)CCC(=O)c1cccc(Br)c1 do in these assays?
Autophagy mod: inactive; Insulin prom up: inactive; L major viab: 52

How did Brc1ccc2nc3c(n2c1)CCCC3 do in these assays?
Autophagy mod: inactive; HCT116 PTEN-null: inactive; HCT116 bCat-KO: inactive; Insulin prom inh: inactive; Insulin prom up: inactive; L major viab: inactive

How did Cc1ccc(C(=O)CCNc2ccc(Br)cc2)o1 do in these assays?
Autophagy mod: inactive; HCT116 PTEN-null: inactive; HCT116 bCat-KO: inactive; Insulin prom inh: inactive; Insulin prom up: inactive; L major viab: inactive

What do the screens show for `Fc1ccc(COc2ccc(Br)cc2CNCC2CCCO2)cc1` (stereo unspecified)?
Autophagy mod: inactive; Insulin prom up: inactive; L major viab: 82

Results for COc1ccc2c(=O)c3c(=O)n(Cc4ccco4)c(-c4ccco4)nc3oc2c1 ?
Autophagy mod: inactive; HCT116 PTEN-null: inactive; HCT116 bCat-KO: inactive; Insulin prom inh: inactive; Insulin prom up: inactive; L major viab: inactive

What do the screens show for `N#Cc1ccc(N/N=C/c2cn(-c3ccccc3)nc2-c2ccccc2)c([N+](=O)[O-])c1`?
Autophagy mod: inactive; HCT116 PTEN-null: 1.0; HCT116 bCat-KO: 1.8; Insulin prom inh: inactive; Insulin prom up: inactive; L major viab: inactive

What do the screens show for `CCN(c1ccc(NS(=O)(=O)c2cc(Cl)ccc2Cl)cc1)C(C)C`?
Autophagy mod: inactive; HCT116 PTEN-null: inactive; HCT116 bCat-KO: inactive; Insulin prom inh: 69.2; Insulin prom up: inactive; L major viab: inactive
